The assay can be described thus: NCI Yeast Anticancer Drug Screen. Data for the CLN2oe strain (AID 163).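 Further: 0% = growth of vehicle-only control cultures.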 Particulars: S. cerevisiae CLN2oe strain, hits give high values. Here is the method: Growth inhibition of yeast strains with defined genetic alterations is measured as a screen for potential anti-cancer activity. Selected strains with alterations in DNA damage repair or cell cycle control were exposed to compounds and growth inhibition was measured relative to vehicle treated controls. The strain used in this assay is CLN2oe

This note sets out measurements from PubChem BioAssay (NCI).

This is part of a sample that, as a whole, favours compounds with a hit. Of some 79,000 tested, about 15% had one in any assay. Unmarked numbers belong to inactive results. Active and inactive are the calls of the source. No stated cut-off is given here; in the data, active means growth inhibition above about 70%; inactive means the rest.

Regarding `CCCCN(CCC#N)c1ccc(/C=C/c2ccnc3ccccc23)cc1`, the growth inhibition is -8% (at 1.2 µM); -14% (at 3.7 µM); -22% (at 11.0 µM); -23% (at 33.0 µM); 22% (at 100.0 µM).

Turning to `O=C(O)CNC(c1ccccc1)(c1ccccc1)c1ccccc1`, the growth inhibition by setting is: (at 1.2 µM) -14%; (at 3.7 µM) -12%; (at 11.0 µM) -6%; (at 33.0 µM) 85% (active); (at 100.0 µM) 98% (active).

In the case of `CC(=O)O[C@H]1CC[C@@]2(C)C(=CC[C@@H]3C2CC[C@]2(C)C(=O)NC(=O)CC32)C1` (stereo not given in full), the growth inhibition by setting is: (at 1.2 µM) 2%; (at 3.7 µM) -4%; (at 11.0 µM) -16%; (at 33.0 µM) -13%; (at 100.0 µM) -23%.

With `Cc1cc(O)c(C(C)C)cc1SC#N`, the growth inhibition is 12% (at 1.2 µM); -17% (at 3.7 µM); 68% (at 11.0 µM); 54% (at 33.0 µM); 98% (active) (at 100.0 µM).

For `COc1ccc2c(c1)CCCC(Br)C2=O` (stereo not given), the growth inhibition is, setting by setting: (at 1.2 µM) 1%; (at 3.7 µM) 11%; (at 11.0 µM) -9%; (at 33.0 µM) 45%; (at 100.0 µM) 96% (active).

Regarding `Cc1cc(C)c2[s+]snc2c1`, the growth inhibition was -7% (at 1.2 µM); -7% (at 3.7 µM); -4% (at 11.0 µM); -1% (at 33.0 µM); 17% (at 100.0 µM).

Regarding `C[n+]1c(/C=C/c2ccc(/C=N/NC(=O)c3ccc(C(=O)N/N=C/c4ccc(/C=C/c5cn6ccccc6[n+]5C)cc4)cc3)cc2)cn2ccccc21`, the growth inhibition by setting is: (at 1.2 µM) 47%; (at 3.7 µM) 91% (active); (at 11.0 µM) 91% (active); (at 33.0 µM) 95% (active); (at 100.0 µM) 89% (active).

For `CC1=NN(C(=O)c2ccccc2O)C(=O)/C1=C/c1ccco1`, the growth inhibition is, setting by setting: (at 1.2 µM) 6%; (at 3.7 µM) 7%; (at 11.0 µM) 81% (active); (at 33.0 µM) 91% (active); (at 100.0 µM) 95% (active).
